# Inconclusive results are not listed. Entries that show only a call come without a potency. Calls of active or inactive are those of the source. Unless noted, calls come from the whole dose curve; as a rule, active = well fitted curve in the direction sought with a large enough effect; inconclusive = small, poorly fitted or top-dose-only effect, or another doubt; inactive = no such curve, though single readings can be large; an effect the other way counts as inactive or inconclusive. Where a SMILES comes first, the peptide text is derived from it. Bridges are numbered along the chain shown (N, C = ends). [ ]: non-standard residue; d: D form. The star is where a group is joined. Dab(CH2SO3H) = N[C@@H](CCNCS(=O)(=O)O)C(=O)O; X3 = CC[C@@H](C)CCCCC(=O)*; Dab = NCC[C@H](N)C(=O)O
# Legend:
# [1] = qHTS assay to identify small molecule inhibitors of chordoma cells - UCH-1 (AID 1259355); note: nearly all actives have a fitted effect of over 55% in size
# Procedure, shortened: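 Cells (800/well) were seeded and left overnight at 37 C, 5% CO2, then treated with drugs at 15 concentrations plus a combination mix of auranofin, camptothecin, doxorubicin, rubitecan and topotecan. Viability after 48hr was read by CellTiter-Glo luminescence.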
# [2] = qHTS assay to identify small molecule inhibitors of chordoma cells - UCH-2 (AID 1259356); note: potency is the fitted concentration of half-maximal effect
# [3] = qHTS profiling for inhibitors of Plasmodium falciparum (3D7) proliferation (AID 743322);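 note: infected erythrocytes exposed to compound for 72 h before lysis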; settings: P. falciparum 3D7 proliferation; at 28.7 µM (top of the series) unless noted
# Procedure, shortened: (§1)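 Erythrocytes infected with P. falciparum (0.3% parasitemia, 2.5% hematocrit) incubated with compounds 72 h at 37 C, 5% CO2. Lysis with saponin/Triton buffer containing SYBR Green I, overnight at room temperature in the dark; DNA fluorescence (485/535 nm) normalised to 0.29 uM artemisinin and DMSO.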
# [4] = qHTS profiling for inhibitors of Plasmodium falciparum (DD2) proliferation (AID 743323; call rule not given here); settings: lower = more inhibition; at 28.7 µM (top of the series) unless noted
# Procedure, shortened: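 Parasite DNA quantified by SYBR Green fluorescence (ex 485, em 535 nm) after saponin/Triton lysis and overnight dark incubation. Cultures: 0.3% parasitemia, 2.5% hematocrit, 72 h, 37 C; data scaled between DMSO and 0.29 uM artemisinin.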
# [5] = qHTS profiling of the MIPE4 collection as inhibitors of Plasmodium falciparum (3D7) proliferation (AID 743344; call rule not given here); settings: P. falciparum 3D7 in erythrocytes, SYBR Green DNA fluorescence, 72 h; at 28.5 µM (top of the series) unless noted
# Procedure, shortened: as §1
# [6] = qHTS profiling of the MIPE4 collection as inhibitors of Plasmodium falciparum (DD2) proliferation (AID 743345; call rule not given here); settings: P. falciparum Dd2 in erythrocytes, SYBR Green DNA, 72 h; at 28.5 µM (top of the series) unless noted
# Procedure, shortened: as §1
# [7] = qHTS profiling of the MIPE4 collection as inhibitors of Plasmodium falciparum (DD2) proliferation (Rep 2) (AID 743346; call rule not given here); settings: P. falciparum Dd2 in erythrocytes, SYBR Green DNA, 72 h; at 28.5 µM (top of the series) unless noted
# Procedure, shortened: as §1
# [8] = qHTS profiling of the MIPE4 collection as inhibitors of Plasmodium falciparum (HB3) proliferation (AID 743347; call rule not given here); settings: P. falciparum HB3 in erythrocytes, SYBR Green DNA, 72 h; at 28.5 µM (top of the series) unless noted
# Source text: Plasmodium falciparum is a virulent malarial parasite that kills 1-2 million people worldwide each year. Transmitted by mosquitoes, the sporozoite form of the parasite enters the blood stream to infect hepatocytes, where they become merozoites that infect red blood cells (erythrocytes). Within erythrocytes, merozoites begin a […] cycle of growth and division, after which the parasite is released to infect new red blood cells. Gametocytes, which form within erythrocytes as well, circulate in the bloodstream and are ingested by the mosquito, thereby completing the life cycle. To profile malarial isolates for differential chemical responses and to identify inhibitors of malarial growth, an assay that measures P. falciparum growth and replication within erythrocytes was employed. This assay uses a DNA binding fluorescent dye (SYBR Green) to detect parasite DNA following cell lysis. Because mature erythrocytes lack DNA, only Plasmodium-derived DNA is detected.
# The SYBR Green viability assay was adapted from a method described previously (Plouffe et al., 2008). For screening 3 ul culture medium was dispensed into 1536 well black clear bottom plates (Aurora Biotechnologies) using a Multidrop Combi (Thermo Fisher Scientific Inc.), 23 nL compounds in DMSO were added by a pin tool (Kalypsys), and 5 ul of erythrocytes infected with P. falciparum (0.3% parasitemia, 2.5% hematocrit final concentration) were added. The plates were incubated at 37 C in a humidified incubator in 5% CO2 for 72 h, and 2 ul lysis buffer (20 mM Tris HCl, 10 mM EDTA, 0.16% saponin, 1.6% triton X, 10X SYBR Green I supplied as 10,000X […] by Invitrogen) was added to each well. The plates were mixed for 25 sec with gentle shaking and incubated overnight at room temperature in the dark. The following morning, fluorescence intensity at 485(14) nm excitation and 535(25) nm emission wavelengths was measured on an EnVision (Perkin Elmer) plate reader. Plate reads were normalized relative to the control inhibitor (0.29 uM artemisinin) and vehicle (DMSO) wells present on each plate and then corrected by an algorithm using vehicle-only control plates at the beginning and end of the compound plate stack.
# [9] = qHTS profiling for inhibitors of Plasmodium falciparum (HB3) proliferation (AID 743324); settings: Plasmodium falciparum HB3 blood-stage proliferation; at 28.7 µM (top of the series) unless noted
# Procedure, shortened: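 P. falciparum HB3 grown in erythrocytes (0.3% parasitemia, 2.5% hematocrit final) with compound for 72 h at 37 C, 5% CO2. Parasite DNA detected by SYBR Green after saponin/triton lysis overnight; normalized to 0.29 uM artemisinin and DMSO.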
# [10] = qHTS assay for cell viability of the p53RE-bla HCT-116 cell line (AID 743292); note: nearly all actives have a fitted effect of over 55% in size
# Procedure, shortened: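 HCT-116 p53RE-bla cells seeded 4,000/well; 5 h at 37 C; compound (DMSO) added; 16 h at 37 C; CellTiter-Glo added, 30 min RT; luminescence read.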
compound,measurement,setting,value
CC(C)(C)C1(O)CCN2CC3c4ccccc4CCc4cccc(c43)C2C1 (configuration not stated),Potency,[1],inactive
same,Potency,[2],inactive
CC(C)(C)NC(=O)[C@@H]1C[C@@H]2CCCC[C@@H]2CN1C[C@@H](O)[C@H](Cc1ccccc1)NC(=O)[C@H](CC(N)=O)NC(=O)c1ccc2ccccc2n1,Potency,[1],inactive
same,Potency,[2],inactive
Cc1cc(C(=O)NNCc2ccccc2)no1,Potency,[1],inactive
same,Potency,[2],inactive
COc1ccc(CCNC[C@H](O)c2ccc(O)cc2)cc1OC,Potency,[1],inactive
same,Potency,[2],inactive
CC[C@H]1OC(=O)[C@H](C)[C@@H](O[C@H]2C[C@@](C)(OC)[C@@H](O)[C@H](C)O2)[C@H](C)[C@@H](O[C@@H]2O[C@H](C)C[C@H](N(C)C)[C@H]2O)[C@](C)(O)C[C@@H](C)/C(=N\OCOCCOC)[C@H](C)[C@@H](O)[C@]1(C)O,Potency,[1],inactive
same,Potency,[2],inactive
C=C[C@]1(C)C[C@@H](OC(=O)CSC(C)(C)CNC(=O)[C@H](N)C(C)C)[C@]2(C)[C@H](C)CC[C@]3(CCC(=O)[C@H]32)[C@@H](C)[C@@H]1O,Potency,[1],inactive
same,Potency,[2],inactive
COC(F)(F)C(Cl)Cl,Potency,[1],inactive
same,Potency,[2],inactive
C#CCOc1ccc2c(C)cc(=O)oc2c1,Potency,[1],inactive
same,Potency,[2],inactive
CC[N+](CC)(CC)CCC(O)(c1ccccc1)C1CCCCC1 (configuration not stated),Potency,[1],inactive
same,Potency,[2],inactive
CO[C@H]1C[C@H](O[C@H]2[C@H](C)[C@@H](O[C@@H]3O[C@H](C)C[C@H](N(C)C)[C@H]3OC(C)=O)[C@@H](C)C[C@]3(CO3)C(=O)[C@H](C)[C@@H](OC(C)=O)[C@@H](C)[C@@H](C)OC(=O)[C@@H]2C)O[C@@H](C)[C@@H]1OC(C)=O,Potency,[1],inactive
same,Potency,[2],inactive
CC1(C)S[C@@H]2[C@H](NC(=O)[C@@H](NC(=O)N3CCNC3=O)c3ccccc3)C(=O)N2[C@H]1C(=O)O,Potency,[1],inactive
same,Potency,[2],inactive
C[C@@H]1[C@H](O)[C@@H](C)/C=C/C=C\C=C\C=C\C=C\C=C\C=C\[C@H](O[C@@H]2O[C@H](C)[C@@H](O)[C@H](N)[C@@H]2O)C[C@@H]2O[C@](O)(C[C@@H](O)C[C@@H](O)[C@H](O)CC[C@@H](O)C[C@@H](O)CC(=O)O[C@H]1C)C[C@H](O)[C@H]2C(=O)O (stereo in doubt),Potency,[1],inactive
same,Potency,[2],inactive
C=C1CC[C@@H]2[C@](C)(CO)[C@H](O)CC[C@@]2(C)[C@@H]1C/C=C1/C(=O)OC[C@H]1O,Potency,[2],inactive
OCC(S)CS (configuration not stated),Potency,[2],inactive
CCN(CC)Cc1cc(Nc2ccnc3cc(Cl)ccc23)ccc1O,remaining parasite growth % (stronger effect = lower value),[3],1.29% [at 9.63 µM]
same,"activity, percent of control",[4],2.43% [at 9.63 µM]
same,"parasite growth, % of DMSO control",[5],4.69% [at 9.64 µM]
same,"parasite growth remaining, % of DMSO control (lower = more inhibition)",[6],9.46% [at 9.64 µM]
same,"parasite growth, % of control (lower = inhibition)",[7],11.1% [at 9.64 µM]
same,"growth, % of control",[8],3.47% [at 9.64 µM]
same,Potency,[1],inactive
same,Potency,[2],inactive
CC(Oc1ccccc1)C(=O)N[C@@H]1C(=O)N2[C@@H]1SC(C)(C)[C@@H]2C(=O)O (some centres not stated),Potency,[2],inactive
O=C1CSC2(CCN(CCCN3c4ccccc4Sc4ccc(Cl)cc43)CC2)N1,Potency,[2],inactive
Nc1nc(N)c2nc(CNc3ccc(C(=O)N[C@@H](CCC(=O)O)C(=O)O)cc3)cnc2n1,Potency,[2],inactive
CC1=C(/C=C/C(C)=C/C=C/C(C)=C/C=C/C=C(C)/C=C/C=C(C)/C=C/C2=C(C)CCCC2(C)C)C(C)(C)CCC1,Potency,[2],inactive
CN1CCC(CN2c3ccccc3Sc3ccccc32)C1 (configuration not stated),remaining parasite growth % (stronger effect = lower value),[3],32.6%
same,"activity, percent of control",[4],26.9%
same,"remaining proliferation (% of control), lower = more inhibition",[9],21.8%
same,Potency,[1],inactive
CC1=C(/C=C/C(C)=C/C=C/C(C)=C/CO)C(C)(C)CCC1,outcome,[10],inactive
same,Potency,[1],inactive
same,Potency,[2],inactive
CCCCC(C)(O)C/C=C/[C@H]1[C@H](O)CC(=O)[C@@H]1CCCCCCC(=O)OC (some centres not stated),Potency,[2],inactive
CC1(C)S[C@@H]2[C@H](NC(=O)Cc3ccccc3)C(=O)N2[C@H]1C(=O)O,Potency,[2],inactive
N[C@H](C(=O)O)[C@@H]1CC(Cl)=NO1,Potency,[2],inactive
CC[C@@H](C)CCCCC(=O)N[C@@H](CCNCS(=O)(=O)O)C(=O)N[C@H](C(=O)N[C@@H](CCNCS(=O)(=O)O)C(=O)N[C@H]1CCNC(=O)[C@H]([C@@H](C)O)NC(=O)[C@H](CCNCS(=O)(=O)O)NC(=O)[C@H](CCNCS(=O)(=O)O)NC(=O)[C@H](CC(C)C)NC(=O)[C@@H](CC(C)C)NC(=O)[C@H](CCNCS(=O)(=O)O)NC1=O)[C@@H](C)O (X3-[Dab(CH2SO3H)]T[Dab(CH2SO3H)][Dab][Dab(CH2SO3H)][dL]L[Dab(CH2SO3H)][Dab(CH2SO3H)]T; lactam 4-C),Potency,[2],inactive
CC[C@H]1OC(=O)C[C@@H](O)[C@H](C)[C@@H](O[C@@H]2O[C@H](C)[C@@H](O)[C@H](N(C)C)[C@H]2O)[C@@H](CCN2C[C@H](C)C[C@H](C)C2)C[C@@H](C)C(=O)/C=C/C(C)=C/[C@@H]1CO[C@@H]1O[C@H](C)[C@@H](O)[C@@H](OC)[C@H]1OC,Potency,[2],inactive
CCCCCCCCCCCC[n+]1ccc2ccccc2c1,Potency,[2],25.9 µM (active)
CO[C@H]1C[C@@H]2CC[C@@H](C)[C@@](O)(O2)C(=O)C(=O)N2CCCC[C@H]2C(=O)O[C@H]([C@H](C)C[C@@H]2CC[C@@H](OCCO)[C@H](OC)C2)CC(=O)[C@H](C)/C=C(\C)[C@@H](O)[C@@H](OC)C(=O)[C@H](C)C[C@H](C)/C=C/C=C/C=C/1C,Potency,[2],inactive
